We go through 40 molecules from PubChem BioAssay (Tox21).

Unmarked numbers belong to inactive results. Calls of active or inactive are those of the source. Calls follow the shape of the dose curve; as a rule, active = well fitted curve in the direction sought with a large enough effect in the repeat runs; inconclusive = weak or mixed curves; inactive = flat fitted curve, though single readings scatter.
% is scaled to controls: 0 for no effect and ±100 for the full control effect.

This test is described as follows: qHTS assay to test for compound auto fluorescence at 535 nm (green) in HEK293 cells (AID 720680). The following applies: green autofluorescence 485/535 nm; series mostly up to 91.3 µM. From the text:
U.S. Tox21 Program National Center for Advancing Translational Sciences [NCATS] NIH Chemical Genomics Center [NCGC] U.S. Environmental Protection Agency [EPA] National Institutes of Environmental Health Sciences [NIEHS] National Toxicology Program [NTP] U.S. Food and Drug Administration [FDA] Tox21 Assay Overview: Compound auto fluorescence often interferes with screening of the compound library against various biological targets and signaling pathways. Some of these compounds may have fluorophoric properties. Such properties may interfere with the assay outputs resulting in false positives and/or negatives. To decrease such complications and ensure the compound activities are relevant in terms of biological response, the Tox21 10K compound library was screened for auto fluorescence. From the fluorophores used as reporter signals in our screening assays, the auto fluorescence equivalencies of compounds against three fluorophores have been evaluated: Triamterene, Fluorescein and Rose Bengal sodium for blue, green and red fluorescence, respectively. The fluorescence intensities were measured using Excitation/Emission wavelengths at 405/460nm, 485/535nm and 540/590nm for blue, green and red labels, respectively. This assay includes the green fluorescence data.
Tox21 Assay Protocol Summary: 2,000 HEK293 cells in 5 uL of culture medium containing 10% dialyzed FBS per well were dispensed into black wall/clear bottom 1536-well plates using a Multidrop Combi Dispenser (Thermo Scientific). The assay plates were incubated for 4-5 hr at 37C to allow cell attachment to the well bottom, followed by the transfer of 23 nL compound or DMSO vehicle by a pintool work station (Kalypsys, San Diego, CA). After the assay plates were incubated overnight at 37C and 5% CO2, fluorescence intensities in the assay plates were measured by an Envision (PerkinElmer, Shelton, CT) plate reader using three labels for measuring blue, green and red fluorescence at […] 460, 535 and 590nm respectively.
For the molecule `Oc1ccc(O)c2c(O)cccc12`, the result was inactive.

Turning to `C=C(C)C(=O)OCCN(C)C`, the molecule was classed as inactive.

Consider `CCOC(=O)CC(C)C`, for which the call was inactive.

As to `CN(C)C/C=C(/c1ccc(Br)cc1)c1cccnc1`, the outcome was inactive.

On to `O=C(c1ccc(O)cc1)c1ccc(O)cc1`, for which the result was inactive.

For the molecule `Cc1cc(NC(=O)C(=O)O)cc(C)c1Oc1ccc(O)c2c1CCC2`, the molecule was called inactive.

Regarding `O=C(O)C1CCC(C(=O)O)CC1` (stereo not given), the outcome was inactive.

For `CC(=O)O[C@@H]1C(=O)O[C@@H]2[C@H]1OC(=O)[C@@H]2OC(C)=O`, the outcome was inactive.

`CCCOc1ccc2nc(NC(=O)OC)[nH]c2c1`: the molecule was classed as inactive.

With `CCOC(=O)C1=C(C)NC(C)=C(C(=O)OC)C1c1cccc([N+](=O)[O-])c1` (stereo not given), the molecule was called inactive.

Consider `O=C(Cl)c1c(Cl)cccc1Cl`, for which the call was inactive.

Take `CCCCCc1ccc(N)cc1`: the outcome was inactive.

As for `C=Cc1c(C)c2cc3[nH]c(cc4nc(cc5nc(cc1[nH]2)C(C)=C5CCC(=O)O)C(CCC(=O)O)=C4C)c(C)c3C=C`, the molecule was called inactive.

For `SC1CCCC1`, the call was inactive.

Regarding `NCc1ccccc1`, the outcome was inactive.

Consider `CCCCc1cc2ccccc2c(OCCN(C)C)n1`, for which the fluorescence, % of fluorescein is -0.0691% [at 18.6 µM].

Regarding `CCN(CC)CCOC(=O)C1(c2ccccc2)CCCC1`, the molecule was classed as inactive.

Take `NC(N)=NN=C(/C=C/c1ccc([N+](=O)[O-])o1)/C=C/c1ccc([N+](=O)[O-])o1`: the molecule was called inactive.

As for `CCCCCCCCC(CO)CCCCCC` (stereo not given), the call was inactive.

Regarding `CN(C(=O)CCCOc1ccc2[nH]c(=O)ccc2c1)C1CCCCC1`, the outcome was inactive.

Take `CC[C@]12CCCN3CCc4c(n(c5ccccc45)C(=O)C1)[C@@H]32`: the fluorescence, % of fluorescein is 0.0475% [at 18.6 µM].

For the molecule `C[C@@H](C1=C(CCN(C)C)Cc2ccccc21)c1ccccn1`, the result was inactive.

On to `N[C@H]1C(O)O[C@H](CO)[C@H](O)[C@@H]1O` (stereo not given in full), for which the result was inactive.

`CC(Cc1cccc(C(F)(F)F)c1)NCCOC(=O)c1ccccc1` (stereo not given): the call was inactive.

As to `O=C(O)c1cccc(N(Cc2cccnc2)c2ccc(OC(F)F)c(OC(F)F)c2)c1`, the call was inactive.

`CC/C(=C\C(=N/O)C(N)=O)C(C)[N+](=O)[O-]` (stereo not given): the result was inactive.

Consider `CC(C(=O)O)c1ccc(C(=O)c2ccccc2)s1` (stereo not given), for which the fluorescence, % of fluorescein is 0.0614% [at 18.6 µM].

Consider `Cl/C(=C\n1cncn1)c1ccc(Cl)cc1Cl`, for which the result was inactive.

As for `CC(=O)c1c(C)c([N+](=O)[O-])c(C(C)(C)C)c([N+](=O)[O-])c1C`, the call was inactive.

On to `C[C@H](CCC(=O)O)[C@H]1CC[C@H]2[C@@H]3[C@H](O)C[C@@H]4C[C@H](O)CC[C@]4(C)[C@H]3CC[C@]12C`, for which the molecule was called inactive.

For `NC(N)=N/N=C/c1c(Cl)cccc1Cl`, the molecule was called inactive.

For `Cn1c(=O)c2c(ncn2CC(O)CO)n(C)c1=O` (stereo not given), the fluorescence, % of fluorescein was -0.0383% [at 18.6 µM].

As for `N#CCCNCCC#N`, the call was inactive.

Consider `CCCCOC(O)CC` (stereo not given), for which the molecule was classed as inactive.

As to `O=C(O)COC(=O)Cc1ccccc1Nc1c(Cl)cccc1Cl`, the fluorescence, % of fluorescein was 0.0784% [at 18.6 µM].

With `O=C(C(=O)c1ccc(Br)cc1)c1ccc(Br)cc1`, the fluorescence, % of fluorescein was -0.0337% [at 18.6 µM].

For `CCN(CC)CCOc1ccc2c(c1)C(=O)c1cc(OCCN(CC)CC)ccc1-2`, the molecule was classed as inactive.

Consider `CC(=O)O[C@H]1C[C@@H]2CC[C@@H]3[C@H](CC[C@@]4(C)[C@H]3C[C@H]([N+]3(C)CCCCC3)[C@@H]4OC(C)=O)[C@@]2(C)C[C@@H]1N1CCCCC1`, for which the molecule was classed as inactive.

`O=C1[C@H](CC[C@H](O)c2ccc(F)cc2)[C@@H](c2ccc(O)cc2)N1c1ccc(F)cc1`: the molecule was called inactive.

Consider `CCCCCC/C=C/C=O`, for which the molecule was called inactive.
